A selection: hits, their analogues and other compounds. The true share with any hit is near 2.4%.
PABP1 MLLE inh = inhibitors of microRNA-mediated deadenylation, human PABP1 MLLE binding. P11940. GST-MLLE / FITC-PAM2 fluorescence polarization. inhibition, % at 20 µM. 360,000 tested, 0.36% active; in the data active = inhibition above about 35%, passing the limit was not always enough
eIF4H FP inh = inhibitors of RNA binding by human eIF4H; Q15056; eIF4H fluorescence polarization binding assay; inhibition, % at 35 µM; 290,000 tested, 0.94% active;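 note: calls also rest on retests at 20 µM and on dose response follow-up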
PABP polyA inh = blocks human PABP binding to poly(A) RNA. fluorescence polarization. calls only at 35 µM. 290,000 tested, 1% active. AID 2014;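 note: calls also rest on retests at 20 µM and on dose response follow-up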
PHOSPHO1 inh = inhibitors of human PHOSPHO1 phosphatase. AID 1565. recombinant PHOSPHO1, absorbance phosphatase assay. 290,000 tested, 1.1% active. Q8TCT1. inhibition, % at 13.3 µM; in the data active = inhibition above about 60%
Target sequence (Q8TCT1 whole entry, looked up): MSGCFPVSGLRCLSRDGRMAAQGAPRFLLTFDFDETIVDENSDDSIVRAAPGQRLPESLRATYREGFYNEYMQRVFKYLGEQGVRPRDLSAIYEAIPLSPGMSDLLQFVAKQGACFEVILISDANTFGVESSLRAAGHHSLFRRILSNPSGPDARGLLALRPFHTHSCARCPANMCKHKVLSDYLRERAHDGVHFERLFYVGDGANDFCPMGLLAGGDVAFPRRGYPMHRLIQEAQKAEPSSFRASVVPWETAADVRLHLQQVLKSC
Efa HMGR inh = E. faecalis class II HMG-CoA reductase inhibition | purified E. faecalis HMGR, NADPH absorbance 340 nm kinetic | inhibition, % at 10 µM | 190,000 tested, 0.41% active;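 active = inhibition above a set limit, the median over all tested compounds plus 3 SD, cut at about 9.5% in these data; inconclusive = no clear call, values can overlap the other calls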;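 note: enzyme runs in reverse so mevalonate oxidation gives rising NADPH absorbance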
Of the large screens only hits and unclear results are named; the others gave an inactive call. Unless noted, the rule behind the calls is not given here.

N#CCOc1coc(CN2CCN(c3ccccc3)CC2)cc1=O	none (no result: Efa HMGR inh)
CSc1nccc(NC(=O)c2cccc(Br)c2)n1	none (no result: PHOSPHO1 inh, Efa HMGR inh)
O=C1CCC/C(=N\NC(=O)c2ccc(COc3ccccc3-c3ccccc3)cc2)C1	none
Cc1ccc(NC(=O)Nc2ncnc3nc[nH]c23)cc1	none (no result: Efa HMGR inh)
Cc1ccc([C@@H]2C[C@H]3[C@@H](CN2S(=O)(=O)c2ccc(Cl)cc2)C(=O)C[C@@H](c2ccc(C)cc2)N3S(=O)(=O)c2ccc(Cl)cc2)cc1	none (no result: eIF4H FP inh, PABP polyA inh, PHOSPHO1 inh, Efa HMGR inh)
C=CCn1c(=O)/c(=C2/SC(C)=C(C)N2CC)s/c1=C1/C(=O)N(CC)C(=S)N1c1ccccc1	PHOSPHO1 inh 100
O=C(NC(=S)NNS(=O)(=O)c1ccccc1)c1cccnc1	PABP1 MLLE inh 48
O=C(Cn1cnnn1)NC1CCCN(Cc2ccccc2F)C1 (configuration not stated)	none (no result: Efa HMGR inh)
O=C(Nc1ccc(N2CCCCC2)cc1)c1ccc2c(c1)OCCO2	Efa HMGR inh 27.4
Brc1cccc2sc(N3CCCC3)nc12	none
COc1ccccc1Nc1nc(-c2sc(NC(=O)C(C)(C)C)nc2C)cs1	PHOSPHO1 inh 67
NS(=O)(=O)c1ccc(N=Nc2c[nH]c(=O)c(O)c2)cc1	eIF4H FP inh 54, PABP polyA inh active (no result: Efa HMGR inh)
O=C(COC(=O)c1ccccc1S(=O)(=O)N1CCCCC1)NCC(F)(F)F	eIF4H FP inh active, PABP polyA inh active
O=C(COc1ccc(/C=N/NC(=O)c2ccccc2O)cc1)Nc1ccccc1	PABP polyA inh active
N#C/C(=C\c1cc2ccccc2nc1N1CCOCC1)C(=O)Nc1ccc(N2CCOCC2)cc1	none
CCOc1cc(N2CCOCC2)c(OCC)cc1NS(=O)(=O)c1ccc(Cl)s1	eIF4H FP inh 97
CCCN(CC(=O)Nc1ccc(C(N)=O)cc1)CC(=O)Nc1ccc(F)c(F)c1F	none (no result: Efa HMGR inh)
Cc1ccccc1-n1c(C)cc(/C=C2/C(=N)N3C(c4ccccc4)=CSC3=NC2=O)c1C	PABP polyA inh active
CCN1C[C@@H]2[C@@H]3C(=O)N(Cc4ccccc4)C(=O)[C@@H]3[C@](C)(C1=O)N2C(=O)c1ccc(Cl)c(Cl)c1	none (no result: eIF4H FP inh, PABP polyA inh, PHOSPHO1 inh, Efa HMGR inh)
Cc1ccccc1NC(=O)Cn1c([N+](=O)[O-])cnc1C	none
CC1(OC(=O)C2CCCC2)C(=O)C=C2C=C(c3ccsc3)N(CC3CC3)C=C2C1=O (configuration not stated)	none (no result: Efa HMGR inh)
Cc1ccc(-n2c(SCC(=O)N(C)C3CCS(=O)(=O)C3)nc3ccccc3c2=O)cc1 (configuration not stated)	Efa HMGR inh 18
COc1cccc(C2C(C#N)=C(N)Oc3cc(C)n(Cc4ccco4)c(=O)c32)c1 (configuration not stated)	eIF4H FP inh 51, PABP polyA inh active
C/C(=N\NC(=O)c1c(Cl)c(C)nn1C)c1cccc(NC(=O)C2CCCC2)c1	none (no result: Efa HMGR inh)
Cc1ccc(-n2c(Cn3nc(C(F)(F)F)cc3C)n[nH]c2=S)cc1	PHOSPHO1 inh 81
COc1ccc(C2CC(=O)N3CN(c4ccccc4F)CSC3=C2C#N)cc1OC (configuration not stated)	PHOSPHO1 inh 90
NC(=S)N=Nc1c(O)n(CCCl)c2ccc(Br)cc12	none (no result: Efa HMGR inh)
COC(=O)C(C)Sc1ccc2nnc(-c3ccc(F)cc3)n2n1 (configuration not stated)	PHOSPHO1 inh 64.6
CC(C)CN=Cc1c(O)c([N+](=O)[O-])cc2oc3c(c12)CCCC3	eIF4H FP inh inconclusive
CC(=O)C(Cc1ccccc1)NC(=O)COC(=O)c1ccc(-n2cnnn2)cc1 (configuration not stated)	none (no result: eIF4H FP inh, PABP polyA inh, PHOSPHO1 inh, Efa HMGR inh)
CC1(C)CC(=O)C=C(c2ccc(COC(=O)c3cccc(C(F)(F)F)c3)cc2)C1=O	none (no result: eIF4H FP inh, PABP polyA inh, PHOSPHO1 inh, Efa HMGR inh)
CCc1cc(-c2nnn(CCC3COCCO3)c2CC)ccc1-c1cn(Cc2ccccc2)nn1 (configuration not stated)	none (no result: eIF4H FP inh, PABP polyA inh, PHOSPHO1 inh, Efa HMGR inh)
CC1(C)CC(=O)C(Sc2nnc(-c3ccc(NS(C)(=O)=O)cc3)n2Cc2ccco2)C(=O)C1	PHOSPHO1 inh 96
Cc1ccc(C2C=C(c3ccccc3OC(F)F)Nc3ncnn32)cc1 (configuration not stated)	none
O=C(CSc1ncnc2c1nnn2Cc1ccccc1)NC1CCCCC1	none (no result: Efa HMGR inh)
CC(OC(=O)CSc1ccc([N+](=O)[O-])cc1)C(=O)NC1CC1 (configuration not stated)	PABP1 MLLE inh 42 (no result: eIF4H FP inh, PABP polyA inh, PHOSPHO1 inh, Efa HMGR inh)
CCc1ccccc1-n1c(-c2ccncc2)n[nH]c1=S	PHOSPHO1 inh 90
CCOC(=O)C1=C(CSc2nc(C)cc(C)c2C#N)OC(N)=C(C#N)C1c1cccs1 (configuration not stated)	none (no result: PABP1 MLLE inh)
Nn1c(Cc2cccc3ccccc23)nnc1SCn1nnc2ccccc2c1=O	PHOSPHO1 inh 87

Screens as filed in PubChem BioAssay.
